# This is a sample that favours compounds with a hit; in the whole collection about 9% have one here.
# BAZ2B block: BAZ2B (human) inhibition. Q9UIF8. AlphaScreen BAZ2B-H3K14Ac peptide displacement. Potency, µM (top dose mostly 114 µM), actives largely listed as inhibitors. hit rate 4.4% among 360,000. AID 504333; further: nearly all actives have a fitted effect of over 60% in size
#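 Multi-concentration screen (max 110 uM) measuring displacement of acetylated histone H3 peptide from BAZ2B by AlphaScreen, using 50 nM protein, 50 nM peptide and 10 ug/mL streptavidin donor plus Ni-chelate acceptor beads.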
# HP1b binding inh: HP1-beta chromodomain-methylated histone interaction inhibition. AID 540317. Potency, µM (top dose mostly 114 µM), usual class: inhibitors. hit rate 0.56% among 390,000. AlphaScreen HP1-beta / biotin-H3K9me3 peptide binding; further: nearly all actives have a fitted effect of over 70% in size
#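 HP1-beta protein (50 nM final) preincubated 30 min at room temperature with biotinylated H3(1-18)K9me3 peptide (50 nM) in PBS pH 7.4, 0.01% Tween-20, then compound added for 30 min. AlphaScreen streptavidin donor/nickel chelate acceptor beads (10 ug/mL final), 30 min dark, luminescence read.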
# ALOX12 inh: blocks human arachidonate 12S-lipoxygenase | purified 12hLO, xylenol orange hydroperoxide absorbance | Potency, µM (highest dose often 108 µM), most hits filed as inhibitors | P18054 | hit rate 1.1% among 580,000 | AID 1671190
#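 Purified human 12hLO at 150 nM in 25 mM Hepes, 0.01% Triton X-100, pH 7.0, preincubated 15 min at room temperature with compound. Reaction started with 40 uM arachidonic acid, 30 min at room temperature. Hydroperoxide measured by Fe-xylenol orange, 573/405 nm absorbance ratio.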
# G9a inh: inhibitors of human histone lysine methyltransferase G9a | hit rate 8.8% among 350,000 | G9a H3K9 monomethylation, AlphaScreen, 2 h | AID 504332 | Q96KQ7 | Potency, µM (highest dose often 102 µM), most hits filed as inhibitors; further: nearly all actives have a fitted effect of over 75% in size
#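 G9a (20 nM) was preincubated 15 min with compound, then reacted 2 h at room temperature with 500 nM biotin-H3K9 peptide and 20 µM SAM. Monomethyl-H3K9 detected by AlphaScreen using anti-H3K9me1 antibody.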
# PLK1 PBD block: inhibitors of human PLK1 polo-box domain binding; Plk1 PBD binding of FITC phosphopeptide, fluorescence polarization; P53350; Potency, µM, most hits filed as inhibitors; hit rate 2.8% among 360,000; further: series mostly up to about 57 µM; nearly all actives have a fitted effect of over 65% in size
# JMJD2A Tudor inh: JMJD2A Tudor domain (human) inhibition. O75164. AlphaScreen JMJD2A-Tudor / H3K4me3 peptide binding. Potency, µM (top dose mostly 114 µM), actives largely listed as inhibitors. hit rate 4.4% among 390,000. AID 504339; further: nearly all actives have a fitted effect of over 50% in size
# A number is an active result; n = inactive; u = inconclusive; x = no result given; [ ] = remark or other dose. The call rests on the fitted dose curve; in most records, active means well fitted curve in the direction sought with a large enough effect; inconclusive means small, poorly fitted or top-dose-only effect, or another doubt; inactive means no such curve, though single readings can be large; an effect the other way counts as inactive or inconclusive.
SMILES,BAZ2B block,HP1b binding inh,ALOX12 inh,G9a inh,PLK1 PBD block,JMJD2A Tudor inh
O=S(=O)(Nc1cccc2nsnc12)c1ccccc1,n,n,n,n,n,n
O=[N+]([O-])c1ccc(S(=O)(=O)N2CCN(Cc3ccco3)CC2)cc1,20µM,22µM,n,u,n,8.9µM
CC(C)CN(C(=O)CSc1nnc(-c2cccs2)n1N)c1c(N)n(Cc2ccccc2)c(=O)[nH]c1=O,n,n,n,50µM,n,n
Cc1ccc(S(=O)(=O)N2[C@@H](c3ccc(F)cc3)C(C(=O)O)=CC[C@H]2c2ccc(C(C)C)cc2)cc1,n,n,u,n[2.33 µM],u,n
COc1ccc(C(=O)NCC(c2ccc3c(c2)OCO3)N2CCN(c3ccc(F)cc3)CC2)cc1 (centres undefined),n,n,n,n,x,u
O=C(NCN1CCc2ccccc2C1)c1cnccn1,n,n,n,n,n,6.3µM
CCc1ccccc1NC(=O)CCS(=O)(=O)c1ccc(Br)cc1,79µM,u,n,50µM,n,u
COc1cccc(CNc2ncnc3cc(Cl)ccc23)c1,n,n,n,n,n,n
O=C(NCc1ccc2c(c1)OCO2)c1ccc(N2CCCCCC2)c([N+](=O)[O-])c1,u,u,n,35µM,n,u
Cc1cccc(N=Nc2c(N)n[nH]c2N)c1,40µM,n,n,n,n,u
CCOc1ccc(N/C(C)=C/C(=O)c2ccc(C)o2)cc1,u,n,u,50.1µM,n,n
CC1CCC/C(=N\NC(=S)Nc2ccccc2)C1 (centres undefined),u,n,u,7.9µM,n,79µM
CCN(CC)CCNC(C(=O)Nc1cccc(C(C)=O)c1)c1ccccc1 (centres undefined),56.2µM,u,u,u,n,1.12µM
O=C(N/N=C/c1ccc(Cl)s1)C(O)c1ccccc1 (centres undefined),n,n,n,x,n,n
O=[N+]([O-])c1cccc(-c2n[nH]c(=S)n2Cc2ccccc2)c1,n,n,u,1.8µM,n,79µM
CCOc1cc([C@@H]2C[C@H]3CN(c4ccccc4)C(=O)[C@]34CCCN24)ccc1OC,n,n,n,50.1µM,n,n
CCCCc1c(C)c(C#N)c2nc3ccccc3n2c1Nc1c(C)n(C)n(-c2ccccc2)c1=O,n,n,n,n,n,n
O=C(CSc1nnc(CNc2ccc(F)cc2)o1)N1CCCc2ccccc21,u,n,n,n,27µM,u
O=C(N[C@H]1CCN2C(=O)c3cc(-c4ccccc4F)ccc3NC(=O)[C@H]12)C1CCCC1,x,x,n,x,x,x
COc1ccc(N2Cc3cccc(C(=O)Nc4cc(C)cc(C)c4)c3C2=O)cc1,u,n,n,n,x,u
COc1ccc(Cl)cc1NC(=O)CNCc1cccs1,71µM,u,n,n,n,4.5µM
N/C(=N\OS(=O)(=O)c1ccc(Cl)cc1)c1ccccn1,25µM,n,n,2µM,n,25µM
Cc1nc2c(-c3ccccc3)c(C)nn2c(N)c1-c1ccccc1,n,n,n,n,n,n
Cc1ccc(C(=O)OCC(=O)NCCN2C(=O)CSC2=O)cc1,n,n,n,n,n,n
COc1ccc(C2Cn3nnc(-c4noc(CCC5CCCC5)n4)c3CO2)cc1 (centres undefined),x,x,n,x,x,x
CCN1C(=O)/C(=C/c2ccc(OCc3ccc(C(=O)O)cc3)c(Cl)c2)NC1=S,u,n,n,71µM,u,u
Cc1cccc2cc(CN(Cc3cccnc3)C(=S)NCCCN(C)C)c(=O)[nH]c12,u,n,n,u,9.5µM,13µM
N#CCN(C(=O)CSc1nnc(C2CC2)n1C1CC1)c1ccccc1,x,x,n,x,n,x
O=C(CN1C(=O)c2ccccc2C1=O)OCC(=O)c1ccc(F)cc1,n,n,n,50µM,n,n
CCN(CC(=O)Nc1c(F)cccc1F)C(=O)CN1C(=O)c2ccccc2C1=O,n,n,n,n,n,n

# High-throughput results from PubChem BioAssay.
